Common to all, as to assay: DAPPL (digital affinity profiling via proximity ligation, sequencing); 10 mM Tris-HCl pH 7.5, 50 mM NaCl, 1 mM DTT, 4% glycerol, room temperature, 30 min; GST-TFs on glutathione beads, 16-mer random dsDNA library, 0.1% formaldehyde crosslink after washing; high values mean tight binding
Common to all, as to settings: protein: recombinant; tags: N-terminal GST; dsDNA, one strand shown

One test concerns the target T1, EHF (Homo sapiens, UniProt Q9NZC4 1-300).
T1 sequence: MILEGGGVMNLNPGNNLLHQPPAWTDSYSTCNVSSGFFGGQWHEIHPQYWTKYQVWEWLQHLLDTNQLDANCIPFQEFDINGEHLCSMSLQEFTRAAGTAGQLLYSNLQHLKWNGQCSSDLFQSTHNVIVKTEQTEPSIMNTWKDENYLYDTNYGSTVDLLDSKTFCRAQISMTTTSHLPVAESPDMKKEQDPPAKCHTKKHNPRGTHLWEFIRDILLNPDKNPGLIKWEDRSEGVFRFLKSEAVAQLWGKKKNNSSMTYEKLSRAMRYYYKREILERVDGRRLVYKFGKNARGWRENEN
In outline: (§1)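 Binding signal is each hexamer's read frequency for a factor divided by its frequency in the tag-only sample. The factors were GST-fused human transcription factors from yeast, captured on glutathione beads, DNA-barcoded and pooled with that sample. Pools were incubated with 200 nmole of a random double-stranded 16-mer DNA library in Tris/NaCl/DTT/glycerol buffer at room temperature for 30 min, then washed, crosslinked with 0.1% formaldehyde, proximity-ligated with BsaI/T4 ligase (1 h, 37 °C), PCR-amplified and sequenced on an Illumina NextSeq500.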

The target in another test is SPI1 (Homo sapiens, UniProt P17947 1-270). In outline: as §1
The next test addresses T2, ELK4 (Homo sapiens, UniProt P28324-2 1-405).
T2 sequence: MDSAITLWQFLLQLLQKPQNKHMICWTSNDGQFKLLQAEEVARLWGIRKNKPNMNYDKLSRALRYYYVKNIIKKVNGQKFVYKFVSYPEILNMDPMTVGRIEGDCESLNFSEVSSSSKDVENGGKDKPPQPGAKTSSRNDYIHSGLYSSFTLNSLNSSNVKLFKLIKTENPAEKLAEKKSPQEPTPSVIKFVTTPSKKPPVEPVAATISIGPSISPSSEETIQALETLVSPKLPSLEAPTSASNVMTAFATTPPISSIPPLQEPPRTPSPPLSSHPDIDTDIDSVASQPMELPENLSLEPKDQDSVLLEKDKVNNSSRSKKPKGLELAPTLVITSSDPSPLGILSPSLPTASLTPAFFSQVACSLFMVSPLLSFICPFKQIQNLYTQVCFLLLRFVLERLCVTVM
In short, it runs like this:
as §1

In the next test the target is T3, ETV7 (Homo sapiens, UniProt Q9Y603 1-341).
T3 sequence: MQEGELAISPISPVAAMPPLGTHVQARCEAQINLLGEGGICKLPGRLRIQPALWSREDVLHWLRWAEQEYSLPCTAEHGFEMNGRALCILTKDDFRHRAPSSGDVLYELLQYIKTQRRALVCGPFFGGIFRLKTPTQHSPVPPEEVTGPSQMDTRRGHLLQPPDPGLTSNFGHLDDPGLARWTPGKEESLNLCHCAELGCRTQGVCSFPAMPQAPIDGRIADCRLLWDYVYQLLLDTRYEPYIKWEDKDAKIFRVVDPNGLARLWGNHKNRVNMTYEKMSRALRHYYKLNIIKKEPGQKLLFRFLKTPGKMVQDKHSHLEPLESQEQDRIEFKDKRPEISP
In outline: as §1

In the next test the target is T4, ETV2 (Homo sapiens, UniProt O00321 1-342).
T4 sequence: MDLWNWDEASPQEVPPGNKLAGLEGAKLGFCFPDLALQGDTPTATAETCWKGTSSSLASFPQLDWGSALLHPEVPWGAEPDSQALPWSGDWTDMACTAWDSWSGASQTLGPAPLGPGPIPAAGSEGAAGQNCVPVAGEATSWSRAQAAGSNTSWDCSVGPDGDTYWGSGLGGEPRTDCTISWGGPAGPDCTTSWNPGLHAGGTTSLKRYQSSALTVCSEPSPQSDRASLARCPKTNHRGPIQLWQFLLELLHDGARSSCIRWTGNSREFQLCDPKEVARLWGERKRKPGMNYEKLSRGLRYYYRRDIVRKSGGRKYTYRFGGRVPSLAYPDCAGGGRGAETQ
In short, it runs like this:
as §1

A further test deals with ELF1 (Homo sapiens, UniProt P32519 1-619). In short, it runs like this: as §1
The next test has as its target T5, ELK3 (Homo sapiens, UniProt P41970 1-407).
T5 sequence: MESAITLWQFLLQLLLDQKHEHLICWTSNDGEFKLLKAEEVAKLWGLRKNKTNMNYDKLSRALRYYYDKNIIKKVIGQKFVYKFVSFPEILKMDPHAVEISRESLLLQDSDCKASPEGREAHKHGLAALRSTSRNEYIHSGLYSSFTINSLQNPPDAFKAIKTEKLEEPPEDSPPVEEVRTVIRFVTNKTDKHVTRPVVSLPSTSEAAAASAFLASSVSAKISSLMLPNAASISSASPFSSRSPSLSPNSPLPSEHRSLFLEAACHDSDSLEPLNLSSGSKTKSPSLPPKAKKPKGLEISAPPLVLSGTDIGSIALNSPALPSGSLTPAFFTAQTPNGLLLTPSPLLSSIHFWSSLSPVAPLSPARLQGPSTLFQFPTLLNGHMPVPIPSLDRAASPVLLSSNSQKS
In short, it runs like this:
as §1

A further test concerns the target T6, ELF3 (Homo sapiens, UniProt P78545 1-371).
T6 sequence: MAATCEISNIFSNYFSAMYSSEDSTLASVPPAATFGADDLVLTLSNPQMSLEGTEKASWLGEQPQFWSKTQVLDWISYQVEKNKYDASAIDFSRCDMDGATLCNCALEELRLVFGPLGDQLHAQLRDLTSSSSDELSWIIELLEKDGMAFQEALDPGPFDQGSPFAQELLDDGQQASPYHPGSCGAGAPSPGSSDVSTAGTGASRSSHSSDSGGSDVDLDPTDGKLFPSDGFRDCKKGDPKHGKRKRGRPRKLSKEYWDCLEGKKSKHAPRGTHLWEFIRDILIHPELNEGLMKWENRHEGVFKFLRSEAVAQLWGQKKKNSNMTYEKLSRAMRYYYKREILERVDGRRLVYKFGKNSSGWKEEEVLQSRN
In outline: as §1

The next test concerns the target ETV1 (Homo sapiens, UniProt P50549 1-477). In outline:
as §1

The next test concerns the target T7, FEV (Homo sapiens, UniProt Q99581 1-238).
T7 sequence: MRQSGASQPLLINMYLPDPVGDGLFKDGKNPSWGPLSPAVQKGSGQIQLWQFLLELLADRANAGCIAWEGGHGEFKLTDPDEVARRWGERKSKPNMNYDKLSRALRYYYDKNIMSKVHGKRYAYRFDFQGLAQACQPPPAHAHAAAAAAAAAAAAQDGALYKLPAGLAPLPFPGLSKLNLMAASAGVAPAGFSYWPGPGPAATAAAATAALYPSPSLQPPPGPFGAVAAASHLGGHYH
In outline: as §1

Another test deals with T8, SPDEF (Homo sapiens, UniProt O95238 1-335).
T8 sequence: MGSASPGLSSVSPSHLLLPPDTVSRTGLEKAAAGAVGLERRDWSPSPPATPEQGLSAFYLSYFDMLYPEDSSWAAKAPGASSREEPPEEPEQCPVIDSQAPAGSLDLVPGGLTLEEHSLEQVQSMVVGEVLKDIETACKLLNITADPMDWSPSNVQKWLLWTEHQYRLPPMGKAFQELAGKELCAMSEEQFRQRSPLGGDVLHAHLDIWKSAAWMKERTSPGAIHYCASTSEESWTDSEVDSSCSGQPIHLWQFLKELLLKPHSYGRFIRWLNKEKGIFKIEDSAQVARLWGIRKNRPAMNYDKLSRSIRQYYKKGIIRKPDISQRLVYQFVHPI
In short, it runs like this:
as §1

In a further test the target is CRX (Homo sapiens, UniProt O43186 1-299). In short, it runs like this:
as §1

The target in another test is T9, ERF (Homo sapiens, UniProt P50548 1-548).
T9 sequence: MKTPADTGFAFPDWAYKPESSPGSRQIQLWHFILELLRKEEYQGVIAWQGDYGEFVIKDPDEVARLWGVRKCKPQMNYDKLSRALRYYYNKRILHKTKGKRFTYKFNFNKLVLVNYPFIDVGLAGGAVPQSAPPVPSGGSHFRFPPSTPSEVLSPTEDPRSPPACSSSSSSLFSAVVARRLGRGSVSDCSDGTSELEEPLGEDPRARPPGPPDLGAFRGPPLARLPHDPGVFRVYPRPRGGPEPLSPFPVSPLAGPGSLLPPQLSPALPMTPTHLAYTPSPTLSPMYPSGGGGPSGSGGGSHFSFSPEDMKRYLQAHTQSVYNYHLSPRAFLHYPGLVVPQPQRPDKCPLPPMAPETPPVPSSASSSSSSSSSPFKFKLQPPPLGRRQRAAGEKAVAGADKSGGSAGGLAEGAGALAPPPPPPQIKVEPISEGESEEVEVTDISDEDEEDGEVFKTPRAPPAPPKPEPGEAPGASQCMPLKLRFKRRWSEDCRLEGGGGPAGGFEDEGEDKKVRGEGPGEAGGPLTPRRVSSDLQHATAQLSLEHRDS
In short, it runs like this: as §1

The target in the next test is T10, ETV3 (Homo sapiens, UniProt P41162-2 1-143).
T10 sequence: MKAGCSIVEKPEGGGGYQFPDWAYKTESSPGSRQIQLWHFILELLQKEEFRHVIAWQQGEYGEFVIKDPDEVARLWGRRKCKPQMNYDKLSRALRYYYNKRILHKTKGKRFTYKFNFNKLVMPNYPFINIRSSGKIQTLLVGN
In outline:
as §1

Another test addresses ETV6 (Homo sapiens, UniProt P41212 1-452). In outline: as §1

Data on seven sequences can be found in publication PMC7862700, “An all-to-all approach to the identification of sequence-specific readers for epigenetic DNA modifications on cytosine”.

Sequence of ETV1 (P50549 whole entry): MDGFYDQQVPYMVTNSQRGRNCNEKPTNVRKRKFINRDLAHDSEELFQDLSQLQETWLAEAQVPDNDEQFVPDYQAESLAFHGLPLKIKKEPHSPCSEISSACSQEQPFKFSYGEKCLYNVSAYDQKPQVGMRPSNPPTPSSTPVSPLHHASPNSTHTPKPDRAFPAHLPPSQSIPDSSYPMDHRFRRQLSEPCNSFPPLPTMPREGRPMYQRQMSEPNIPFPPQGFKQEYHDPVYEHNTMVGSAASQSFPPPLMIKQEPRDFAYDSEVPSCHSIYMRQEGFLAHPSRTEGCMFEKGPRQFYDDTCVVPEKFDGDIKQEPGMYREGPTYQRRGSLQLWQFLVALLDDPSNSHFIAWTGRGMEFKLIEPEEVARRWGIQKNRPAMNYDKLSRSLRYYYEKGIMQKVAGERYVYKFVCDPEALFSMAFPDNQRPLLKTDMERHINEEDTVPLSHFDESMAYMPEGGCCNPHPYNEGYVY
Sequence of ELF1 (P32519 whole entry): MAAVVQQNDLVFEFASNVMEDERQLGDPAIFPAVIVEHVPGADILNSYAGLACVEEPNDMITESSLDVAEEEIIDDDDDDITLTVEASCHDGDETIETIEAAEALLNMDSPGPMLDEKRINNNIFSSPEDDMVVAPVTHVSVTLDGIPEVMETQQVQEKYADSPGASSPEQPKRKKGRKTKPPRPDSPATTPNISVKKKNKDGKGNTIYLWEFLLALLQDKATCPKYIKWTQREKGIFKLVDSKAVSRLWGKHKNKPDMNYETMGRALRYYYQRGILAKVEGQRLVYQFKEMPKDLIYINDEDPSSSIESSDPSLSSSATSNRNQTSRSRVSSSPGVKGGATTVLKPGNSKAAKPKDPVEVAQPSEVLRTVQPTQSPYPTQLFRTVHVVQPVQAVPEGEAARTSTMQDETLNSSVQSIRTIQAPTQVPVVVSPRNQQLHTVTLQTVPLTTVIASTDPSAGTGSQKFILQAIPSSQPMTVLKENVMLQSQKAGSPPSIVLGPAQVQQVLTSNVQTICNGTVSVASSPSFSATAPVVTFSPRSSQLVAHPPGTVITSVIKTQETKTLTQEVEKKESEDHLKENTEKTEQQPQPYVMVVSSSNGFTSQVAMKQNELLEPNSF
Sequence of ETV6 (P41212 whole entry): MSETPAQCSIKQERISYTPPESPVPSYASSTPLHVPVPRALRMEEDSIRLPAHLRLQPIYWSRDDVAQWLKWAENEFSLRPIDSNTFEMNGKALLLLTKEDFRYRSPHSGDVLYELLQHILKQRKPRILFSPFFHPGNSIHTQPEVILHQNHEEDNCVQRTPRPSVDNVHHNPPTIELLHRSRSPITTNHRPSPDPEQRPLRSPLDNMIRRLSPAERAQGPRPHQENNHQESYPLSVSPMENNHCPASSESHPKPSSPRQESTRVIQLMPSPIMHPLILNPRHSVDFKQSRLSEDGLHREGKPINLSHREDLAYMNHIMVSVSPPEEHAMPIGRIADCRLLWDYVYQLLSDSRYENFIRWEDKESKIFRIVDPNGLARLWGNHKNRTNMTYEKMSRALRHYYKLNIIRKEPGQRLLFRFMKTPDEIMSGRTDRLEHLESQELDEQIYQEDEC
Sequence of CRX (O43186 whole entry): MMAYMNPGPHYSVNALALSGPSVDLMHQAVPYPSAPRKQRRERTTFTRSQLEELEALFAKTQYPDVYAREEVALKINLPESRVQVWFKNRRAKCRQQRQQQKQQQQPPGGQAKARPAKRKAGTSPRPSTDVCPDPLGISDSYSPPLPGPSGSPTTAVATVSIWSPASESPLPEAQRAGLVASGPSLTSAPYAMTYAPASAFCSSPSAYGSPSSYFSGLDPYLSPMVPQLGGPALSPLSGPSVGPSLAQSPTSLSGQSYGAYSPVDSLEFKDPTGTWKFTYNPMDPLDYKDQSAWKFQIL

GGCTGC: the binding signal is 1.02 fold enrichment (6-mer frequency, TF over GST control) with EHF; 1.01 fold enrichment (6-mer frequency, TF over GST control) with SPI1; 1 fold enrichment (6-mer frequency, TF over GST control) with ELK4; 1.14 fold enrichment (6-mer frequency, TF over GST control) with ETV7.

In the case of GTAACG, the binding signal is 1.03 fold enrichment (6-mer frequency, TF over GST control) with ELK4 and 1.08 fold enrichment (6-mer frequency, TF over GST control) with ETV2.

TGAACG: the binding signal in the test with ELF1 is 1.01 fold enrichment (6-mer frequency, TF over GST control); with ELK3, 1.06 fold enrichment (6-mer frequency, TF over GST control); with ELK4, 1.02 fold enrichment (6-mer frequency, TF over GST control); with ETV2, 1.02 fold enrichment (6-mer frequency, TF over GST control); with ELF3, 1.16 fold enrichment (6-mer frequency, TF over GST control); with ETV1, 1.02 fold enrichment (6-mer frequency, TF over GST control).

Turning to CCATAG, the binding signal in the test with ELK4 is 1.06 fold enrichment (6-mer frequency, TF over GST control); with ETV2 it was 1.01 fold enrichment (6-mer frequency, TF over GST control).

Consider CGGTCC, for which the binding signal in the test with ELK3 is 1.03 fold enrichment (6-mer frequency, TF over GST control); in the test with FEV, 1.06 fold enrichment (6-mer frequency, TF over GST control); with ELK4 it was 1.08 fold enrichment (6-mer frequency, TF over GST control); with SPDEF, 1.04 fold enrichment (6-mer frequency, TF over GST control).

As for GCGGCT, the binding signal with EHF is 1.02 fold enrichment (6-mer frequency, TF over GST control); in the test with ETV2 it was 1.08 fold enrichment (6-mer frequency, TF over GST control); in the test with CRX, 1.05 fold enrichment (6-mer frequency, TF over GST control); in the test with ERF, 1.08 fold enrichment (6-mer frequency, TF over GST control); with ETV3 it was 1 fold enrichment (6-mer frequency, TF over GST control); in the test with ETV6, 1 fold enrichment (6-mer frequency, TF over GST control).

TCATAG: the binding signal in the test with ELF3 is 1.04 fold enrichment (6-mer frequency, TF over GST control); with ERF it was 1 fold enrichment (6-mer frequency, TF over GST control).
